TDP1 cell CPT = growth inhibition of DT40 Tdp1-/-;hTDP1 cells with camptothecin (screen for TDP1 inhibitors); Potency, µM (series often up to 46.2 µM), for the others: top-dose activity change, negative = growth inhibition, usual class: inhibitors; chicken DT40 Tdp1-/-;hTDP1 cells + 20 nM CPT, ATP luminescence, 48 h; 420,000 tested, 12% active; also: potency is read from the fitted curve at half-maximal effect; nearly all actives have a fitted effect of over 55% in size
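Chicken DT40 Tdp1-/- cells stably complemented with human TDP1 were seeded at 400 cells/well in medium containing 20 nM camptothecin, exposed to pin-transferred compounds, and grown at 37 °C for at least 48 hr. Viability was read as ATP luminescence.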
HT1080 IDH1KD tx = toxicity to HT-1080 IDH1 knockdown cells (counter line); HT-1080 IDH1 knockdown viability, ATP luminescence, 48 h; Potency, µM (doses to about 46.1 µM), for inactives: at the top dose activity, negative = toxicity, usual class: cytotoxic; 360,000 tested, 2% active;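 also: potency is read from the fitted curve at half-maximal effect; 0% = DMSO wells and -100% = cell-free medium wells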
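% activity derives from luminescence (CellTiter-Glo), normalised to DMSO and no-cell wells. HT-1080-IDH1KD cells, 750/well, had 48 h compound exposure at 37 °C.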
DT40 TDP1 no CPT = qHTS for Inhibitors of human tyrosyl-DNA phosphodiesterase 1 (TDP1): qHTS in cells in absence of CPT; DT40 Tdp1-/- hTDP1 cells, no CPT, ATP luminescence, 48 h; Potency, µM (doses to about 46.2 µM), inactives show at the highest dose activity change, negative = growth inhibition, actives largely listed as inhibitors; 420,000 tested, 15% active; AID 686978, 2013; also: potency is read from the fitted curve at half-maximal effect; nearly all actives have a fitted effect of over 55% in size
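Compound effects on proliferation are scored in DT40 Tdp1-/-;hTDP1 cells in the absence of CPT. ATP levels (CellTiter-Glo luminescence) are recorded after a ≥48 hr, 37 °C incubation.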
IL1B secr inh = inhibitors of inflammasome signaling (IL-1 beta secretion) | THP-1 LPS/ATP IL-1B secretion, AlphaLISA, 16 h; active compounds read low | activity change, % at 57.5 µM | 360,000 tested, 4.7% active | AID 743279; in the data active = activity change below about -50%; inconclusive = mostly about -30% to -49%
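THP-1 cells pretreated 1 hr with compounds (up to 57.5 uM final), then stimulated with LPS (250 ng/mL final) plus ATP (1.25 mM final); secreted IL-1B measured by AlphaLISA after 16 hr, decreased signal indicating inhibition.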
HT1080-NT tox = kills 2HG-producing HT-1080-NT fibrosarcoma cells | Potency, µM (top dose mostly 46.1 µM), without a hit: at the top dose activity, negative = less viability, usual class: cytotoxic | HT-1080-NT fibrosarcoma viability, CellTiter-Glo ATP luminescence, 48 h | 360,000 tested, 1.6% active;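 also: NT is the 2HG producing partner of a matched IDH1 knockdown line; potency is read from the fitted curve at half-maximal effect; 0% = DMSO-treated cells and -100% = media-only wells without cells; nearly all actives have a fitted effect of over 55% in size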
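Luminescent CellTiter-Glo readout after 48 hours of compound exposure at 37 degrees C defined viability of HT-1080-NT cells. Activity was normalized to DMSO wells and cell-free media wells; concentration-response curves were fitted and assigned curve classes.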
* = called active by the depositor; u = inconclusive; x = no result given; [ ] = remark or other dose. Most compounds without a hit are left out; they make up all but 19% or so of the library. Unless noted, calls follow the shape of the dose curve; as a rule, active = well fitted curve in the direction sought with a large enough effect; inconclusive = small, poorly fitted or top-dose-only effect, or another doubt; inactive = no such curve, though single readings can be large; an effect the other way counts as inactive or inconclusive. Unless noted, % is scaled to controls: 0 for no effect and ±100 for the full control effect.

SMILES	TDP1 cell CPT	HT1080 IDH1KD tx	DT40 TDP1 no CPT	IL1B secr inh	HT1080-NT tox
COc1ccc(-n2nnnc2C2CCN(S(=O)(=O)c3cccc(Cl)c3C)CC2)cc1	21µM*	x	26µM*	x	x
COc1cccc(OC)c1OCCCOc1ccc([N+](=O)[O-])cc1Cl	u	-7%	u	u	-5%
COc1ccc(C2=NOC(Cn3nc(-c4ccccc4)cc3C(=O)NCc3cccs3)C2)cc1 (centres undefined)	u	-2%	9.2µM*	-1	-4%
COc1ccc(N2CCN(C(=O)CN3C(=O)NC4(CCCc5ccccc54)C3=O)CC2)cc1 (centres undefined)	-8%	-14%	16µM*	-4	-4%
COc1ccc(N2CCOCC2)c(NC(=O)c2cccnc2)c1	-22%	-2%	-13%	-6	-8%
N#Cc1ccc(OCC(=O)N/N=C(\CCC(=O)O)c2cccs2)cc1	8%	18%	5%	7	3%
Cc1cn([C@H]2C[C@H](O)[C@@H](CNCc3ccccc3)O2)c(=O)[nH]c1=O	-25%	8%	-10%	10	16%
COc1ccc2oc(=O)c(-c3csc(-c4ccc(Br)cc4)n3)cc2c1	-2%	x	-1%	x	x
O=C(O)c1ccc2c(c1)N(Cc1ccccc1)C(=O)c1ccccc1S2	11%	-1%	12%	25	0%
COc1ccc2c(c1)OC[C@H]1[C@H]2N2C(=O)CN(C)C(=O)[C@@]2(C)[C@H]1c1ccccc1	u	13%	-18%	10	u
COc1ccc(C(=O)Nc2ccc3c(c2)CCCN3S(=O)(=O)c2ccc(C)cc2)c(OC)c1	5.8µM*	x	5.2µM*	x	x
COc1ccc2[nH]c(C(=O)N/N=C/c3ccc(O)cc3O)cc2c1	4.6µM*	2.3µM*	3.7µM*	102	u
Cc1ccc(-n2nc(-c3ccc(F)cc3)c3cnc4cc5c(cc4c32)OCO5)cc1C	8%	x	-2%	x	x
CCC(C)NC(=O)c1sc2nc(C)c(C(=O)Nc3ccc(C)cc3C)c(-c3ccc(Cl)cc3)c2c1N (centres undefined)	23µM*	x	u	x	x
Cc1cc(C(Br)(Br)Br)nc2ccccc12	2.5µM*	x	2.5µM*	x	x
CCOC(=O)C1CCN(c2c(C(=O)c3ccccc3)cnc3ccc(CC)cc23)CC1	u	8%	18µM*	3	0%
Cc1ccnc(-n2c(C)cc(/C=N/NC(=O)COc3cccc4cccnc34)c2C)c1	5%	22%	-4%	-54*	9%
CCOC(=O)c1sc(=S)n(-c2ccccc2Cl)c1SC	u	-9%	u	-67*	-18%
COC(=O)c1sccc1NC(=O)Nc1cccc([N+](=O)[O-])c1	2%	-7%	10%	2	4%
CCC(=O)N1CCN(c2ccc(Cl)cc2NC(=O)c2ccc([N+](=O)[O-])o2)CC1	18µM*	u	u	3	u
COc1ccc(N(CC(=O)NCCC2=CCCCC2)S(=O)(=O)c2ccccc2)c(OC)c1	12%	1%	6%	-8	3%
CN(C)c1ncc2nc(-c3ccc(F)cc3)c(=O)n(CCC#N)c2n1	23%	x	-3%	x	x
COc1ccc([N+](=O)[O-])cc1NC(=O)CCN1CCOCC1	-1%	11%	-17%	40	16%
CC1=C(C(=O)NCc2cccc(Br)c2)C2(CCCCC2)OC1=O	15µM*	x	23µM*	x	x
COc1ccc(CCNc2ncnc3c2cnn3-c2cccc(Cl)c2)cc1	u	x	26µM*	x	x
SMILES	TDP1 cell CPT	HT1080 IDH1KD tx	DT40 TDP1 no CPT	IL1B secr inh	HT1080-NT tox
CC(C)N(C(=O)CN1C(=O)NC2(CCCCCC2)C1=O)C(C)C	5%	0%	1%	16	7%
CN(Cc1ccccc1)C(=O)c1ccc(NC(=O)Cc2ccc(NC(=O)C3CCCN(C(=O)C4CC4)C3)cc2)cc1 (centres undefined)	u	-1%	u	1	0%
COc1ccccc1N(CC(=O)Nc1cccnc1)S(=O)(=O)c1ccccc1	-15%	17%	-7%	-4	0%
CC(C)CC1C(=O)N(Cc2cn(CC3CCCCC3)nn2)CCS(=O)(=O)N1Cc1ccc(-c2ccc(Cl)c(Cl)c2)cc1 (centres undefined)	u	-29%	16µM*	-11	u
COc1ccccc1NC(=O)C1=C(C)Nc2nc(SCc3ccccc3F)nn2C1c1cccs1 (centres undefined)	8.2µM*	x	9.2µM*	x	x
Cc1ccccc1-c1nn(-c2ccc(F)cc2F)cc1CNCCCN(C)C	u	u	7.3µM*	-62*	u
COc1cc(=O)n2c(c1C(=O)N(C)Cc1nonc1C)CCN(C(=O)c1cc(C)cc(C)c1)CC2	9%	x	-1%	x	x
Cc1ccc(NC(=O)C(c2ccccc2)N2CCN(CC(=O)N3CCOCC3)CC2)cc1Cl (centres undefined)	-1%	-3%	-14%	-29	-7%
O=C(NC1CCCC1)c1c[nH]c2ccc(S(=O)(=O)Nc3cccc(C(F)(F)F)c3)cc2c1=O	u	x	21µM*	x	x
CCn1nc(C)cc1-c1n[nH]c(=S)n1N	-2%	7%	6%	25	u
O=C(O)CSc1ncnc2sc3c(c12)CCC3	u	3%	u	4	3%
N#Cc1c(N)[nH]c2ccc(Sc3ccccc3)cc12	0.73µM*	7.3µM*	0.73µM*	-8	3.3µM*
CCc1ccc(CNC(=O)C2CCN(c3nn4cc(-c5ccc(OC)cc5)nc4s3)CC2)cc1	-20%	x	-26%	x	x
CC(OC(=O)c1c2c(nc3ccccc13)/C(=C\c1ccc3c(c1)OCO3)CCC2)C(=O)Nc1ccc(S(N)(=O)=O)cc1 (centres undefined)	u	u	18µM*	u	-9%
O=C(COC(=O)c1ncc(Cl)c(Cl)c1Cl)c1ccc(Cl)s1	-19%	11%	-20%	u	16%
COC(=O)CCCC[C@@H]1SC[C@@H]2NC(=O)N[C@@H]21	2%	x	-7%	x	x
O=C(N/N=C/c1ccc(F)cc1)c1cc(-c2ccc3c(c2)OCO3)n[nH]1	15%	u	23µM*	-11	u
O=C(O)c1cc2cccc([N+](=O)[O-])c2[nH]1	-115%	4%	-10%	x	0%
O=C(Cc1ccccc1Cl)NO	-1%	20%	u	x	15%
COc1cccc(-c2c(-c3ccccc3OC)ncn2Cc2cccc(-c3ccccc3)c2)c1	8.2µM*	u	12µM*	u	u

Assay outcomes as filed in PubChem.
